{"source": "PubChem BioAssay AID631", "about": "(The Scripps Research Institute Molecular Screening Center, 2007)", "note": "Screen size: about 200,000 compounds; about 810 (0.41%) were called active. The sample as a whole holds a higher share of actives than the screen did. Unmarked numbers belong to inactive results. Cut-off read from the data, not from the text of the source: active = activation above about 19%; inactive = the rest.", "data": [{"target": "Peroxisome proliferator-activated receptor gamma (Homo sapiens) (UniProt P37231)", "sequence (P37231 whole entry, looked up)": "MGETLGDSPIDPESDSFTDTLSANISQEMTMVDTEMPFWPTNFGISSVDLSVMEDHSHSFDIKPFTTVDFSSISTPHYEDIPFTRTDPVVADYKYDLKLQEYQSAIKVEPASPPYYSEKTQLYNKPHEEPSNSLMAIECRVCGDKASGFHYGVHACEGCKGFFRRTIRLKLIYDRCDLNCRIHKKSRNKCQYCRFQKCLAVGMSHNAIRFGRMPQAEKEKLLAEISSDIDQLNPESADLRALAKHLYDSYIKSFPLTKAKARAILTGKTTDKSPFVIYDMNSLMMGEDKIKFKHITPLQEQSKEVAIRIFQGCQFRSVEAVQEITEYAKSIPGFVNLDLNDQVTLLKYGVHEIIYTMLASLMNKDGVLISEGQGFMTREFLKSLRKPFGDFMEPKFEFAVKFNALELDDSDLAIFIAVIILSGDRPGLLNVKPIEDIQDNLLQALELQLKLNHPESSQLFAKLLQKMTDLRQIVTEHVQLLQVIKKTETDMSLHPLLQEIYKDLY", "assay": "PPARgamma agonists recruiting SRC-1 coactivator, primary screen, biochemical (AID 631);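 note: 0% = DMSO and 100% = reference agonist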", "conditions": "PPARgamma-SRC-1 coactivator recruitment biochemical assay; at 8 µM; stronger effect = higher value", "values": [{"smiles": "CCN(CC)CCCNC(=O)CCc1ccccc1", "activation": "3.3%"}, {"smiles": "Cc1cccc(-c2ncc(CN3CCC(CO)(CCCc4ccccc4)CC3)cn2)c1", "activation": "5.8%"}, {"smiles": "O=C(CSc1nc2c(cnn2-c2ccc(F)cc2)c(=O)[nH]1)N1CCCCCC1", "activation": "1.2%"}, {"smiles": "CCN(CCCNC(=O)CSc1cc(=O)n(C)c2cc(Cl)ccc12)Cc1ccccc1", "activation": "55.4% (active)"}, {"smiles": "CC(=O)Nc1ccccc1OC(C)C(=O)N1CCC(C)CC1", "note": "(centres undefined)", "activation": "3.2%"}, {"smiles": "O=C(Nc1ccccc1Cl)c1ccccc1S(=O)(=O)c1ccccc1[N+](=O)[O-]", "activation": "2.9%"}, {"smiles": "COc1ccccc1CC(NC(C)=O)C(=O)NC1CCN(C(=O)Nc2ccccc2Cl)CC1", "note": "(centres undefined)", "activation": "5.1%"}, {"smiles": "COc1ccc(-c2ccc(CNCCCN3CCOCC3)o2)cc1Cl", "activation": "10.2%"}, {"smiles": "CCOc1cc(C2C(C(=O)OC(C)C)=C(C)NC3=C2C(=O)CCC3)cc([N+](=O)[O-])c1O", "note": "(centres undefined)", "activation": "-1%"}, {"smiles": "CCOC(=O)N1CCC(NC(=O)COc2cc(=O)n(C)c3ccccc23)CC1", "activation": "-0.7%"}, {"smiles": "O=C(Nn1cnc2ccccc2c1=O)c1ccccc1", "activation": "12.8%"}, {"smiles": "Cn1c(-c2sccc2OCc2cccc(C(F)(F)F)c2)n[nH]c1=S", "activation": "2.2%"}, {"smiles": "Cc1c(Cc2ccccc2)c(=O)oc2cc(OCC(N)=O)ccc12", "activation": "-0.5%"}, {"smiles": "COc1cc(CNC2CCCC2)c(Br)cc1OCc1ccccc1", "activation": "1.4%"}, {"smiles": "COc1ccc(-n2c(C)cc(C(=O)COC(=O)c3cc(OC)c(OC)cc3NC(=O)c3cccs3)c2C)cc1", "activation": "8.5%"}, {"smiles": "CC(C)C(NC(=O)C1CCC(C(C)(C)C)CC1)C(=O)NCCCN1CCCCC1", "note": "(centres undefined)", "activation": "13.2%"}, {"smiles": "O=C(Cc1ccccc1)NNS(=O)(=O)c1ccc([N+](=O)[O-])cc1", "activation": "0.6%"}, {"smiles": "Cc1cc(C)c2cc(CN(Cc3nnnn3Cc3ccc(F)cc3)C3CCCC3)c(=O)[nH]c2c1", "activation": "2.6%"}, {"smiles": "COc1cccc(CNC(=O)Cc2csc(Nc3nc(=S)[nH]c4ccccc34)n2)c1", "activation": "-3.6%"}, {"smiles": "COc1cc2c(cc1OC)C(=O)NCC(C)(C)O2", "activation": "9.4%"}, {"smiles": "COc1cc(C2C(C(=O)c3ccc(C)o3)=C(O)C(=O)N2CCc2ccccc2)ccc1O", "note": "(centres undefined)", "activation": "4.9%"}, {"smiles": "CCc1ccc(-n2c(SCc3cc(=O)n4cc(Br)ccc4n3)nc3[nH]ncc3c2=O)cc1", "activation": "23.4% (active)"}, {"smiles": "Cc1cc(N2C(=O)C(=O)/C(=C(/O)c3ccc(Cl)cc3)C2c2cccc(Br)c2)no1", "note": "(centres undefined)", "activation": "20.6% (active)"}, {"smiles": "COc1ccc(NS(=O)(=O)c2cc(NC(=O)CC(=O)c3ccc([N+](=O)[O-])cc3)ccc2C)cc1", "activation": "2.2%"}, {"smiles": "COC(=O)NNC1=CC(=O)CC(C)(C)C1", "activation": "5.4%"}, {"smiles": "CC(=O)Oc1ccc2c(C)c(CC(C)O)c(=O)oc2c1", "note": "(centres undefined)", "activation": "-0.8%"}, {"smiles": "Cc1nc2ccccc2cc1OCc1ccc(F)cc1", "activation": "-0.6%"}, {"smiles": "Cc1cccc2nc(CSc3nc4[nH]ncc4c(=O)n3-c3cccc(Cl)c3)cc(=O)n12", "activation": "3.8%"}, {"smiles": "CCOC(=O)c1ccccc1C(=O)N1CCOCCOCCOCC1", "activation": "-0.2%"}, {"smiles": "C=CCN(CC=C)CCOc1ccccc1[N+](=O)[O-]", "activation": "2.5%"}, {"smiles": "CC1=C(C(=O)N(C)C)C(c2ccccc2OC(F)F)NC(=O)N1", "note": "(centres undefined)", "activation": "6.7%"}, {"smiles": "COc1ccc(Nc2nc(=O)[nH]nc2C)cc1", "activation": "5.2%"}, {"smiles": "COc1ccc(C(=O)OCC(=O)NCC2CCCO2)cc1[N+](=O)[O-]", "note": "(centres undefined)", "activation": "15%"}, {"smiles": "O=C(COc1cccc2ccccc12)Nc1cc(S(=O)(=O)N2CCOCC2)ccc1N1CCOCC1", "activation": "5.6%"}, {"smiles": "COc1cc(C2C(C(=O)c3ccc(C)o3)=C(O)C(=O)N2Cc2cccnc2)ccc1O", "note": "(centres undefined)", "activation": "-0.3%"}, {"smiles": "Cc1ccc(OCC(=O)Nc2ccc(S(=O)(=O)Nc3ccccn3)cc2)cc1", "activation": "2.2%"}, {"smiles": "CC(=O)c1ccc(S(=O)(=O)N2CCN(c3nc4c(C)c(C)ccc4cc3C#N)CC2)cc1", "activation": "27.9% (active)"}, {"smiles": "Cn1c(SCC(=O)Nc2ccc(Br)cc2F)nnc1-c1ccco1", "activation": "0.1%"}, {"smiles": "Cc1cccc(NC(=O)c2cc([N+](=O)[O-])ccc2N2CCN(C)CC2)c1", "activation": "10.3%"}, {"smiles": "Cn1c(=O)cc(SCC(=O)N2CCN(C(=O)c3ccco3)CC2)c2ccccc21", "activation": "49.4% (active)"}, {"smiles": "CCOc1cccc(C(=O)Nc2nnc(-c3cccs3)s2)c1", "activation": "41.8% (active)"}, {"smiles": "CSc1c(SCc2ccccc2)cnn(Cc2ccccc2)c1=O", "activation": "24% (active)"}, {"smiles": "CCCN1CNC(=S)N(CCc2ccccc2)C1", "activation": "4%"}, {"smiles": "Nc1nc(SCC(=O)NCCN2CCOCC2)nc2sc3c(c12)CCC3", "activation": "6%"}, {"smiles": "O=C(/C=C/Nc1ccccc1OC(F)(F)F)C(F)(F)F", "activation": "-4.7%"}, {"smiles": "COc1cccc(NC(=S)NC(=O)c2c(Cl)c(C)nn2C)c1", "activation": "30.8% (active)"}, {"smiles": "CCS(=O)(=O)Nc1cc(C(=O)OC)ccc1C(=O)OC", "activation": "7%"}, {"smiles": "Cc1cccc2cc(C#N)c(N3CCCC3)nc12", "activation": "7.6%"}, {"smiles": "CNC(=S)Nc1ccc([N+](=O)[O-])cc1", "activation": "7.4%"}, {"smiles": "O=C(Cc1ccccc1Cl)N1CCN(c2ccccn2)CC1", "activation": "-1%"}, {"smiles": "CS(=O)(=O)N(CC(=O)NC1CCCC1)Cc1ccc(F)cc1", "activation": "6.9%"}, {"smiles": "Cc1nc(-c2ccccc2)sc1-c1nc(-c2ccccc2)ncc1S(=O)(=O)c1ccccc1", "activation": "19.3% (active)"}, {"smiles": "COc1cc(C2CC(=O)N3CN(Cc4ccccc4)CSC3=C2C#N)ccc1OCc1ccccc1", "note": "(centres undefined)", "activation": "19% (active)"}, {"smiles": "Cc1nc(SCc2ccc(F)cc2)c([N+](=O)[O-])[nH]1", "activation": "5.8%"}, {"smiles": "Cc1cccc(OCc2ccc(C(=O)Nc3ccc(F)cc3)cc2)c1", "activation": "8.1%"}, {"smiles": "CCCOc1ccc(C2C(C(=O)c3ccc(C)o3)=C(O)C(=O)N2CCCn2ccnc2)cc1", "note": "(centres undefined)", "activation": "25.1% (active)"}, {"smiles": "Cn1c(=O)cc(SCC(=O)N2CCCC2)c2cc(Cl)ccc21", "activation": "53.4% (active)"}, {"smiles": "O=C(C1CCN(C2CCN(Cc3cccc4c3OCO4)CC2)CC1)N1CCOCC1", "activation": "1.6%"}, {"smiles": "O=C(C1CCN(S(=O)(=O)c2cccs2)CC1)N1CCCCCC1", "activation": "-1.2%"}, {"smiles": "CCOC(=O)CNC(=O)N1c2ccccc2Sc2ccccc21", "activation": "8.4%"}, {"smiles": "COc1ccc(C2c3[nH]c4ccccc4c3CCN2CCCn2cccn2)cc1C", "note": "(centres undefined)", "activation": "-5%"}, {"smiles": "Cc1cc(-c2ccc(/C=N/n3cnnc3)o2)c([N+](=O)[O-])cc1C", "activation": "-9.4%"}, {"smiles": "COc1ccccc1C1/C(=C(/O)c2ccc(OC(C)C)cc2)C(=O)C(=O)N1c1cc(C)on1", "note": "(centres undefined)", "activation": "16.5%"}, {"smiles": "C=C(C)CNC(=S)N/N=C/c1ccccc1OCC(=O)O", "activation": "4.6%"}, {"smiles": "C/C(=N\\Nc1nc(N2CCOCC2)nc(N2CCOCC2)n1)c1ccc([N+](=O)[O-])cc1", "activation": "1.7%"}, {"smiles": "CCN(CC)CCCNC(=O)c1cc(-c2cccc(Cl)c2)on1", "activation": "3.6%"}, {"smiles": "COc1ccc(NC(=O)c2ccccc2CC[N+](=O)[O-])cc1", "activation": "3.6%"}, {"smiles": "COC(=O)c1cccnc1NC(=S)NC(C)C", "activation": "5.1%"}, {"smiles": "COc1cccc(NC(=S)NCc2ccccn2)c1", "activation": "2.4%"}, {"smiles": "CC(=O)c1sc2nc(SCC(=O)N3CCCCC3)[nH]c(=O)c2c1C", "activation": "19.1% (active)"}, {"smiles": "O=C(Cc1cc(=O)[nH][nH]1)N/N=C/c1ccccc1[N+](=O)[O-]", "activation": "1.6%"}, {"smiles": "COc1ccc(OC)c(-c2csc(NC(=O)C3=NNC(=O)CC3)n2)c1", "activation": "-3.7%"}, {"smiles": "CC(=O)n1c(C=Nc2ccccc2)c(O)c2ccccc21", "activation": "22.7% (active)"}, {"smiles": "Cc1cc2cc(CN(Cc3cccs3)Cc3nnnn3CC3CCCO3)c(=O)[nH]c2cc1C", "note": "(centres undefined)", "activation": "-4.1%"}, {"smiles": "CC(=O)Nc1ccc(CN2CCN(Cc3ccc(F)c(F)c3)C(CCO)C2)cc1", "note": "(centres undefined)", "activation": "3.4%"}, {"smiles": "OCC1(CCc2ccccc2)CCN(Cc2ccc3nsnc3c2)CC1", "activation": "35.7% (active)"}, {"smiles": "CC(C)NC(=O)NC(=O)CSc1nnc(-c2ccccc2F)n1N", "activation": "1.8%"}, {"smiles": "CCn1c(=O)cc(SCC(=O)NCc2ccc3c(c2)OCO3)c2ccccc21", "activation": "21.9% (active)"}, {"smiles": "Cc1nc(-c2ccccc2)sc1C(=O)/C=C/c1ccccc1", "activation": "-1.9%"}, {"smiles": "S=C(NN=C1CCN(Cc2ccccc2)CC1)NC1CCCCC1", "activation": "-1.7%"}, {"smiles": "COc1ccc(/C=C/C2=CC(C)(C)NC(=S)N2)c(OC)c1", "activation": "-5.6%"}, {"smiles": "CCn1ccnc1CN(C)Cc1nc(-c2ccc3c(c2)OCO3)no1", "activation": "3.8%"}, {"smiles": "CCCCn1c(=O)c(C(C)=O)c(O)c2ccccc21", "activation": "0.5%"}, {"smiles": "COC(=O)c1cc(OC)ccc1-c1ccc(OC)cc1", "activation": "9.8%"}, {"smiles": "Cc1cccc(OCc2nnc(SCC(=O)N3CCN(C(=O)c4ccco4)CC3)n2C)c1C", "activation": "5.6%"}, {"smiles": "CC(C)(C)CC(=O)Nc1nnc(SCC(=O)NCc2cccs2)s1", "activation": "10.6%"}, {"smiles": "Cc1ccc(/C=N/NC(=O)COc2ccccc2-c2ccccc2)cc1", "activation": "2.1%"}, {"smiles": "O=C(O)c1ccn(COc2ccc(Br)cc2)n1", "activation": "7.4%"}, {"smiles": "CCOC(=O)C1CCN(C(=O)CSc2cc(=O)n(C)c3ccccc23)CC1", "activation": "49.8% (active)"}, {"smiles": "CCOc1cnc(-c2c(-c3ccccc3Cl)noc2C)o1", "activation": "9.5%"}, {"smiles": "N#C/C(C(=O)N1CCOCC1)=C1/SC(Cc2ccc(F)cc2)C(=O)N1c1ccccc1", "note": "(centres undefined)", "activation": "-4.4%"}, {"smiles": "Cc1ccc2c(c1)C1CN(C)CCC1N2C(=O)c1ccccc1NS(=O)(=O)c1ccc(F)cc1C", "note": "(centres undefined)", "activation": "1.7%"}, {"smiles": "O=C1CCC(=O)N1c1ccc(NCCc2ccccc2F)c([N+](=O)[O-])c1", "activation": "9%"}, {"smiles": "Cc1cccc(NC(=S)N2CCC(O)CC2)c1C", "activation": "1.3%"}, {"smiles": "Cc1ccc(OCC(=O)Nc2ccc(-c3nc4ncccc4o3)cc2)cc1", "activation": "19.5% (active)"}, {"smiles": "CCOC(=O)C1CCN(C(=O)Cn2cc(C#N)c3ccccc32)CC1", "activation": "-2.2%"}, {"smiles": "Cc1cn(C)c(=O)n(C)c1=O", "activation": "3.8%"}, {"smiles": "Cc1cc(NC(=O)CSc2nnc(Nc3ccccc3F)s2)no1", "activation": "-0.2%"}, {"smiles": "Cc1cccc(C)c1NC(=O)C1(C)c2cccc[n+]2CC(=O)N1Cc1cccs1", "note": "(centres undefined)", "activation": "-2.9%"}]}]}
